Assay outcomes (PubChem BioAssay)
D1 potentiator: potentiators of human D1 dopamine receptor; P21728; HEK293 TREx D1 cells, calcium flux, dopamine EC20 potentiation; hit rate 0.036% among 360,000; potentiation, % at 10 µM; AID 504651; in the data active = potentiation above about 30%
D1 agonist: human D1 receptor agonism; activation, % at 2 µM; HEK293 T-REx D1 cells, calcium flux, agonist mode; hit rate 1% among 360,000; P21728
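Inducible HEK293 T-REx D1 cells, force-coupled to calcium signalling, were plated at 4000 cells/well with tetracycline and held overnight at 30 C. After no-wash calcium dye loading, compound-evoked calcium rise over 180 s flagged agonists.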
TRHR agonist: activates the human TRH receptor; P34981; TRHR cells, calcium flux fluo-8, FDSS agonist mode; activation, % at 2 µM; hit rate 0.18% among 360,000; AID 493084
Target sequence (P34981 whole entry, looked up): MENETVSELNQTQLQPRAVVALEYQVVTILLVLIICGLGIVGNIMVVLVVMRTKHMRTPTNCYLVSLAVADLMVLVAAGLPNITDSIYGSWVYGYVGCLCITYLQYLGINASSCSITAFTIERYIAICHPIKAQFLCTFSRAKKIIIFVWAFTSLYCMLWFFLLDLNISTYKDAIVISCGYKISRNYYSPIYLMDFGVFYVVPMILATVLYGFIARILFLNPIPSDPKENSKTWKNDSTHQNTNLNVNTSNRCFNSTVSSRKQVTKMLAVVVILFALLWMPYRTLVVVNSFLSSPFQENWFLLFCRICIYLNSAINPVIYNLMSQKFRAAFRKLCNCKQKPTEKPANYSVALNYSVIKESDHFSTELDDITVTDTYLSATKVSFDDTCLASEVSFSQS
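Steps: seed TRHR cells overnight; add fluo-8 no-wash Ca dye, RT 30 min–1.5 h; record 10 s baseline; pin-transfer compounds; monitor fluorescence 1 cycle/s for the agonist window. Calcium increases flag candidate agonists.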
TRHR PAM: TRH receptor (human) allosteric enhancement. P34981. TRHR cells, fluo-8 calcium fluorescence, EC20 TRH enhancement. enhancement, % at 2 µM. hit rate 0.66% among 360,000. AID 493056; in the data active = enhancement above about 30%
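TRHR-expressing cells loaded with fluo-8 calcium dye were read kinetically (ex 480/em 530) during compound addition, then stimulated with an EC20 of TRH (10 nM final). Enhancement of the Gq-mediated intracellular calcium response was scored.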
D1 antag: blocks dopamine activation of the human D1 receptor; activity change, negative = inhibition, % at 10 µM; hit rate 3.2% among 360,000; P21728; HEK293 TREx D1 cells, calcium flux, dopamine EC80; hits give low values; in the data active = activity change below about -30%
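Cells carrying a force-coupled, tetracycline-inducible human D1 receptor report calcium flux. Each well gets a 10 s baseline, compound with 180 s monitoring, then an EC80 dopamine stimulus with a second 180 s kinetic read.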
GRP78 ERSR act: ER stress response induction in glioma. U87-MG GRP78 promoter luciferase reporter, 16 h. Potency, µM, most hits filed as activators. hit rate 0.02% among 420,000. AID 602332; active = well fitted activation curve with a large enough effect; also: series mostly up to about 76 µM; nearly all actives have a fitted effect of over 35% in size
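Stably transfected U87-MG glioma cells carrying a GRP78-based luciferase sensor; 16 h compound incubation. Luminescence end-point read 10 min after Bright-Glo addition at room temperature.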
Of the large screens only hits and unclear results are named; the others gave an inactive call. This is a sample that favours compounds with a hit; in the whole collection about 4% have one here. Rule as the data show it, unless noted: active = activation above about 30%; inactive = the rest.

O=C(Nc1cccc(S(=O)(=O)NC2=NCCCCC2)c1)c1cc(-c2ccccc2Cl)nc2ccccc12	D1 antag -36.0
O=C(CCN1CCN(C(c2ccccc2)c2ccccc2)CC1)N/N=C/c1ccc(O)cc1	D1 antag -72
CCN(CC)S(=O)(=O)c1ccc(C)c(NC(=S)NC2CCCCC2)c1	D1 antag -80
CCOC(=O)c1cc(CC)sc1/N=C/C1C(=O)CC(C)(C)CC1=O	D1 antag -48.7
CCN(CC)CCNC(=O)c1ccc(NC(=O)c2ccc(COc3ccccc3)cc2)cc1	none
CCN(CC)c1nc(C)c(C(=S)Nc2cc([N+](=O)[O-])ccc2Cl)s1	D1 agonist 38.9
Cc1ccc(/C=N/NC(=O)c2cc(C3CC3)nc3ccccc23)o1	none
O=C(NCc1nnc2n1CCN(Cc1cc3c(cc1Cl)OCO3)CC2)c1cccc(F)c1	none (no result: D1 potentiator, D1 agonist, TRHR agonist, TRHR PAM, D1 antag)
COc1ccccc1NS(=O)(=O)c1ccc(N/N=C(\C)C(C)C)c([N+](=O)[O-])c1	D1 antag -31
Cc1ccc(S(=O)(=O)Nc2cc3c(C(=O)OCc4ccccc4)c(C)oc3c3ccccc23)c(C)c1	none
O=C(Nc1ccccc1)Nc1ccc2snnc2c1	D1 antag -52
Cc1ccccc1CN1CCN(C(=O)c2ccco2)CC1	none
COc1ccc(N2CCN(C(=O)c3ccccc3Br)CC2)c([N+](=O)[O-])c1	D1 agonist 37.6, D1 antag -48.6
CN(Cc1ccccc1)C(=O)c1cccc(NC(=O)Cc2cccc(NC(=O)C3CCN(C(=O)c4ccccc4)CC3)c2)c1	none (no result: D1 potentiator, D1 agonist, TRHR agonist, TRHR PAM, D1 antag)
COCCCNC(=O)C1CCN(C(=O)c2cc3sccc3n2Cc2ccc(Cl)cc2)CC1	D1 antag -38.5
N#CC(C#N)=C(N)CSc1cccc[n+]1[O-]	TRHR PAM 34.5
Cc1cc[n+](CC#N)cc1	none (no result: D1 potentiator, D1 agonist, TRHR agonist, TRHR PAM, D1 antag)
CCCCCn1c(=N)n(CC(O)COc2cccc(C)c2)c2ccccc21 (stereo unspecified)	D1 agonist 59
COc1ccc(C(=O)Nc2ccc(NC(C)=O)cc2)cc1S(=O)(=O)N(C)Cc1ccccc1	none (no result: D1 potentiator)
Cc1c(C)n(Cc2ccccc2)c2ccc(C(=O)N3CCN(c4ccccc4)CC3)cc12	none
CN1CCN(c2ccc(NC(=O)c3ccc(-c4ccc(Cl)cc4)o3)cc2)CC1	D1 antag -72
CCOc1ccc(CNC(=O)c2cc3oc4ccccc4c3n2C)cc1	none
Cn1cccc1C(=O)N1CCC2(CC1)CN(c1ccncc1)C2	none (no result: D1 potentiator, D1 agonist, TRHR agonist, TRHR PAM, D1 antag)
CCc1cc2c(-c3ccccc3)cc(=O)oc2c(CN2CCOCC2)c1O	D1 agonist 55
CCN(c1ccccc1)S(=O)(=O)c1ccc(NC(=O)c2nc(SC)ncc2Cl)cc1	none
COc1ccccc1-c1ccc2ncnc(N(C)Cc3ccco3)c2c1	none (no result: D1 potentiator, D1 agonist, TRHR agonist, TRHR PAM, D1 antag)
Cc1cc(N2CCCC2)ccc1/C=C1/C(=O)N(C)C(=S)N1C	D1 agonist 35.8
CCCCOc1ccc(C(=O)Nc2cccc(C)n2)cc1	none
Cc1ccc(NC(=O)c2ccc(-c3cc(Cl)ccc3Cl)o2)c(C)c1	none (no result: D1 potentiator, D1 agonist, TRHR agonist, TRHR PAM, D1 antag)
Cc1ccccc1C1CCCN(C(=O)c2cc(COc3c(F)cccc3F)on2)C1 (stereo unspecified)	D1 antag -33
Cc1ccc(CNC(=O)C2CCN(S(=O)(=O)c3c(C)noc3/C=C/c3cccs3)CC2)cc1	none
Cc1ccc(-c2csc(N3CCN(c4cc5c(cc4Cl)nc(C)n5CCN4CCCCC4)CC3)n2)cc1	D1 antag -39
CCOC(=O)c1sc(=S)n(-c2ccccc2)c1C	none
CC(C)(C)c1ccc(OCCCN2CCCC2)cc1	TRHR PAM 38
Cc1ccc(/C=C/c2nc3ccccc3[nH]2)cc1	none
COc1cc2c(cc1OC)C(c1cccs1)N(C(=O)c1cccnc1)CC2 (stereo unspecified)	none
COc1cc(/C=C2\SC(=Nc3ccccc3)N(Cc3ccco3)C2=O)ccc1OC(C)C(=O)O (stereo unspecified)	GRP78 ERSR act inconclusive
O=C(CCC(=O)N1CCN(c2ccccc2F)CC1)c1ccc(Cl)s1	none (no result: D1 potentiator, D1 agonist, TRHR agonist, TRHR PAM, D1 antag)
CC(=O)c1ccc(NC(=S)N2CCCC2)cc1	none
CC(C)/C=C/CN1CCCC(N2CCN(c3cccc(Cl)c3)CC2)C1 (stereo unspecified)	D1 antag -37
COc1ccccc1C(=O)NC(CCSC)C(=O)OC(C)C(N)=O (stereo unspecified)	TRHR PAM 36
CC1(C)OC(C)(C)/C(=C\c2ccc(OCC(N)=O)cc2)C1=O	D1 antag -66
COc1ccc(/C=C/C(=O)N2c3ccccc3Sc3ccc(C(F)(F)F)cc32)cc1	TRHR PAM 34, D1 antag -40
CCCCOc1ccc(C(=O)Nc2ccc(SC(F)F)cc2)cc1OC	none
Oc1ccccc1N=N/C(=N/Nc1ccccc1O)c1ccccc1	none
O=C(CNC(=O)c1cccs1)N/N=C/c1c[nH]c2ccccc12	none
COc1ccccc1NC(=O)N(Cc1cccs1)Cc1cc2cc3c(cc2[nH]c1=O)OCO3	D1 antag -33.7
COCCN(C(=O)COc1ccc(Cl)cc1)c1nnc(-c2cccnc2)s1	none
Cc1cc(C(=O)NCc2cccc(Cl)c2)c2ccccc2n1	D1 antag -33.0
CC12CCC=CC1C(c1ccc(C(F)(F)F)cc1)N(Cc1ccccc1)C2=O (stereo unspecified)	none (no result: D1 potentiator, D1 agonist, TRHR agonist, TRHR PAM, D1 antag)
O=C(CN1C(=O)c2ccccc2C1=O)N1CCN(c2ccccn2)CC1	D1 antag -30
Cc1ccc(S(=O)(=O)NCc2ccccc2)cc1	none
Cc1cc(C)c(Cn2c3ccccc3c3cnn(CC(=O)NCCc4ccccc4)c(=O)c32)c(C)c1	none
CCCCN1C(=O)C(CC(=O)NCCCN(C)C)CC(C(=O)N(C)C)=C1C (stereo unspecified)	none (no result: D1 potentiator, D1 agonist, TRHR agonist, TRHR PAM, D1 antag)
CCN1CCCC1CN(Cc1cc2ccc(C)c(C)c2[nH]c1=O)C(=O)Nc1ccccc1OC (stereo unspecified)	none
CCCn1c(SCC(=O)c2ccc3c(c2)OCCO3)nnc1-c1ccco1	D1 antag -35.6
CC(C)Oc1ccc(C(CC(=O)NCCCN(C)C)c2ccc(F)cc2)cc1 (stereo unspecified)	D1 antag -37.2
Cc1cccc(N2CCN(C(=O)CCNS(=O)(=O)c3ccc4c(c3)oc(=O)n4C)CC2)c1C	none
COC(=O)C1=C(C)NC(C)=C(C(=O)OCCN2CCN(C(c3ccccc3)c3ccccc3)CC2)C1c1cccc([N+](=O)[O-])c1 (stereo unspecified)	none (no result: D1 potentiator, D1 agonist, TRHR agonist, TRHR PAM, D1 antag)
CCCOc1ccc(Br)cc1CSC(=N)N	D1 agonist 49
